This is one part of the list. Inconclusive results are not listed. The source made the active and inactive calls. Unless noted, the rule behind the calls is not given here.

Test [1] addresses DNA polymerase kappa (Homo sapiens) (UniProt Q9UBT6). In words: qHTS for Inhibitors of Polymerase Kappa: Confirmatory Assay for Cherry-picked Compounds (AID 720501; active = well fitted curve in the direction sought with a large enough effect; an effect the other way counts as inactive or inconclusive; note: potency is the fitted concentration of half-maximal effect). As to conditions: purified Pol-kappa, fluorescent strand-displacement substrate. An excerpt: The processing and repair of DNA inter-strand crosslinks (ICL) in eukaryotic cells are extremely complex, potentially involving multiple DNA repair and damage tolerance pathways, including homologous recombination, nucleotide excision repair, translesion synthesis (TLS), and cell cycle checkpoints. […] A 1536-well format, fluorescence based, high-throughput screen (AID 588579) was developed in collaboration with the Oregon Health & Science University to screen for inhibitors of the Pol-kappa enzyme. This assay was used to validate the activity of the selected compounds from the primary screen against the human Pol-kappa. Inhibition is the desired outcome for this assay. NIH Chemical Genomics Center [NCGC] NIH Molecular Libraries Probe Centers Network [MLPCN] MLPCN Grant: MH094179 Assay Submitter (PI): Stephen Lloyd, Oregon Health & Science University
Three microliters of reagents (buffer in column 3 and 4 as negative control and 10 nM Pol-kappa in columns 1, 2, and 5-48) were dispensed into a 1536-well black solid-bottom plate. Compounds (23 nL) were transferred via Kalypsys pin tool equipped with 1536-pin array. […] The assay plates were initially read after 0 min and again after 10 min of kinetic reaction using the PerkinElmer Viewlux reader equipped with 525 nm excitation and 598 nm emission filters.
Background: qHTS replaces the single test concentration by a dilution series.

Test [2] can be described thus: qHTS profiling for inhibitors of Plasmodium falciparum (3D7) proliferation (AID 743322).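 Note: infected erythrocytes exposed to compound for 72 h before lysis; 100% = DMSO vehicle wells and 0% = 0.29 µM artemisinin.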 As to conditions: P. falciparum 3D7 proliferation; at 28.7 µM (top of the series). The gist of the method: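 Parasite DNA was quantified by SYBR Green I fluorescence (ex 485, em 535 nm) after overnight lysis in saponin/Triton buffer at room temperature. Cultures at 0.3% parasitemia and 2.5% hematocrit were first exposed to compound for 72 h at 37 C; signals were normalised to artemisinin (0.29 uM) and vehicle wells.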

Test [3] in a line: qHTS profiling for inhibitors of Plasmodium falciparum (DD2) proliferation (AID 743323). To be noted: lower = more inhibition; at 28.7 µM (top of the series). In a few lines:
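Parasite proliferation measured via DNA-dye fluorescence, as uninfected erythrocytes lack DNA. Cultures at 0.3% parasitemia and 2.5% hematocrit incubated 72 h with compound; signal scaled between vehicle and 0.29 uM artemisinin wells.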

The nature of test [4]: qHTS profiling for inhibitors of Plasmodium falciparum (HB3) proliferation (AID 743324; active = well fitted curve in the direction sought with a large enough effect; an effect the other way counts as inactive or inconclusive;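 note: 100% = DMSO vehicle wells and 0% = artemisinin-treated control wells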). As to conditions: Plasmodium falciparum HB3 blood-stage proliferation; at 28.7 µM (top of the series). The gist of the method:
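SYBR Green fluorescence (485 ex/535 em) of lysed cultures, incubated overnight at room temperature in the dark, quantifies parasite DNA. Infected erythrocytes at 0.3% parasitemia and 2.5% hematocrit were exposed 72 h; values normalized to DMSO and 0.29 uM artemisinin controls.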

DNA polymerase kappa (Homo sapiens), sequence (Q9UBT6 whole entry, looked up): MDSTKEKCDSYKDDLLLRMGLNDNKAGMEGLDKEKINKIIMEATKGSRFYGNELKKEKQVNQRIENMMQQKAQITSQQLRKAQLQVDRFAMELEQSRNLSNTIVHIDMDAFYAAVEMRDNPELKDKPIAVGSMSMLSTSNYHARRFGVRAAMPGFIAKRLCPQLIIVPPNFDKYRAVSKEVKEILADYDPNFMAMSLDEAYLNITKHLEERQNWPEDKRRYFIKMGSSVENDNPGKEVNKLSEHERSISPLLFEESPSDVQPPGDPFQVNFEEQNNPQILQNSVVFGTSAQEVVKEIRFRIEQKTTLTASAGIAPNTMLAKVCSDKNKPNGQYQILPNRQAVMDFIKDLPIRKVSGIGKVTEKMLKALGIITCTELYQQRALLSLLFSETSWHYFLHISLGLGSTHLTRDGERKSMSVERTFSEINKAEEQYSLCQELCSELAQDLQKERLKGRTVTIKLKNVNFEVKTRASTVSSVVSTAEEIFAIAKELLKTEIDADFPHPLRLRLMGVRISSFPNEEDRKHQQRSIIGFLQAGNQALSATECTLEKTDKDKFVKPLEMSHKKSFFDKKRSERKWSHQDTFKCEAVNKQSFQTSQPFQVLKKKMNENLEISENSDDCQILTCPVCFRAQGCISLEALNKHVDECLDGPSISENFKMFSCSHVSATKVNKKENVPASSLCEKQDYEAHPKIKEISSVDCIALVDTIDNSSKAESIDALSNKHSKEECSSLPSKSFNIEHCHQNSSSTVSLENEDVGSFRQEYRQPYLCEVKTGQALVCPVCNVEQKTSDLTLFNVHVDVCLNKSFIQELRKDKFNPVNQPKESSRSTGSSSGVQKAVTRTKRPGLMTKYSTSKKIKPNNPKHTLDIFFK

Regarding `COc1ccc(-c2cc(=O)c3c(O)cc(O[C@@H]4O[C@H](CO[C@@H]5O[C@@H](C)[C@H](O)[C@@H](O)[C@H]5O)[C@@H](O)[C@H](O)[C@H]4O)cc3o2)cc1O`, the Potency in test [1] was 18.9 µM (active).
With `CCOc1ccccc1O[C@H](c1ccccc1)[C@H]1CNCCO1`, in test [2], the remaining parasite growth % (stronger effect = lower value) was 89.6%. For the same compound, the activity, percent of control in test [3] is 63.9%. Also, the remaining proliferation (% of control), lower = more inhibition in test [4] turned out to be 47.7%.
In test [2], `CCCCCCCCCCOc1cc2c(=O)c(C(=O)OCC)c[nH]c2cc1OCC` came in with a remaining parasite growth % (stronger effect = lower value) of 0.552%. Moreover, in test [3], the activity, percent of control was found to be 2.1%.

The record behind these values is PubChem BioAssay (NCATS).
